Among the data in ChEMBL document CHEMBL1157539, “Thousands of chemical starting points for antimalarial lead identification” (Nature, 2010) are Inhibition values, retold here.

This assay concerns HepG2. Briefly: GSK_TCMDC: Percent inhibition of human HepG2 cell line. Test compounds present at 10uM. The class given is functional.
One may read the Inhibition as how much of the control response was suppressed. `FC(F)(F)c1ccc2[nH]c(-c3ccc(-c4cccc(CNCCc5cccnc5)c4)s3)nc2c1.O=C(O)C(F)(F)F`: the Inhibition is 26%.
To `Cl.N=C(N)NN=Cc1c2ccccc2c(Cl)c2cc(Cl)ccc12` belongs 26%; to `CCCc1cc(NC2CCN(C)CC2)nc(Nc2cccc(OC)c2)n1`, 31%; to `CCC(=O)N[C@@H]1CN[C@@H](C#Cc2cc3c(Nc4ccc(OCc5cccc(F)c5)c(Cl)c4)ncnc3s2)C1`, 46%.
The result for `COc1ccc(Nc2ncc3c(-c4cccc(NC(=O)Cc5cccc(O)c5)c4)c[nH]c3n2)cc1OC` reads 44%; that for `Cl.O=C(C=Cc1cccc(F)c1)NC1CCC(CCN2CCc3ccc(-c4cnccn4)cc3CC2)CC1` (configuration not stated), 51%; that for `CC(C)CNCc1cccc(-c2cccc(CNc3ccc4ncccc4c3)c2)c1.O=C(O)C(F)(F)F`, 23%.
With `C=C[C@H]1CN(CCCCCCC)CC[C@H]1CC(=O)Nc1cnnc2ccc(OC)cc12.O=C(O)C(=O)O`, the Inhibition came to 12%.
To `Cc1cccc2nc(-c3ccc(-c4cccc(CNCc5cccc(N)c5)c4)cc3)[nH]c12.O=C(O)C(F)(F)F` belongs 0%; to `O=C(Nc1ccc(OC2CCN(Cc3ccc(F)cc3)CC2)c(Cl)c1)c1ccccc1.O=C(O)C(F)(F)F`, 16%.
The result for `O=C(N[C@H]1CCN(Cc2ccc(OCCN3CCNCC3)c3ccccc23)C1)c1ccc(Cl)c(Cl)c1.O=C(O)C(F)(F)F` reads 53%; that for `COc1cccc(C(=O)C2CC2CN(C)CC(O)c2cc(C)c(OC)cc2C)c1.O=C(O)C(F)(F)F` (configuration not stated), 8%; that for `COc1cc(Cc2cnc(N)nc2N)cc(OCCCCC2NC(=O)NC2=O)c1OC` (configuration not stated), 2%.
To `COc1ccc2nccc([C@@H](O)CN3CCC(NC(=O)/C=C/c4cc(F)cc(NC(C)=O)c4)CC3)c2c1` belongs 7%; to `CC(C)(C)c1ccc(CN2CCC(NC(=O)c3ccc(-c4cccc(Cl)c4)s3)CC2)cc1.O=C(O)C(F)(F)F`, 36%.
`Nc1nc(N)c2c(ccc3ccccc32)n1`: the Inhibition is recorded as 60%.
The result for `O=C(/C=C/c1cccs1)NCC(NCCCNc1cc(=O)c2ccccc2[nH]1)c1cc(Br)cc(Br)c1` (configuration not stated) reads 0%; that for `CCCNCc1ccc(-c2ccc(CN(Cc3cnc(C)cn3)C(=O)/C=C/c3ccccc3C)cc2)nc1.O=C(O)C(F)(F)F`, 7%.
To `CCN(c1ccc(F)cc1)S(=O)(=O)c1cc(Br)cc2c1N(C(=O)C1CC1)CC2` belongs 0%; to `CCNc1cc(C(=O)N[C@@H](Cc2ccccc2)[C@H](O)CNCc2cc(C#N)ccc2OC)cc(N2CCCC2=O)c1.O=C(O)C(F)(F)F`, 0%; to `O=C(Nc1ccc(-c2csc(-c3nc4ccccc4[nH]3)c2)cc1)Nc1ccc(Cl)c(Cl)c1`, 75%.
To `O=C(Nc1cccc(OC2CCN(Cc3ccccc3)CC2)c1)c1ccc(Cl)c(Cl)c1.O=C(O)C(F)(F)F` belongs 16%.
`COc1ccc2nccc([C@@H](O)CN3CCC(NCc4nc5c([N+](=O)[O-])cccc5[nH]4)CC3)c2c1.O=C(O)C(=O)O` gave an Inhibition of 13%.
The result for `CCNc1cc(C(=O)N[C@@H](Cc2ccccc2)[C@H](O)CNCc2cccc(-c3cncnc3)c2)cc(N2CCCC2=O)c1.O=C(O)C(F)(F)F` reads 5%; that for `CN1CCC(C(=O)Nc2ccc(-c3ccc(-c4nc5ccccc5[nH]4)s3)cc2)CC1`, 30%.
To `CCCc1cc(=O)[nH]c(-n2nc(C)cc2NC(=O)C(CC)c2ccccc2)n1` (configuration not stated) belongs 41%.
To `Cc1nc(-c2cccc3c(NC(=O)N4CCc5cc6nccc(N7CCN(C)CC7)c6cc54)cccc23)no1.Cl` belongs 45%.
